Test results published in PubChem BioAssay.
Unmarked numbers belong to inactive results. Calls of active or inactive are those of the source. Cut-off read from the data, not from the text of the source, unless noted: active = inhibition above about 42%; inactive = the rest.

system: not listed separately; experiment: StAR promoter reporter inhibitors, counter-screen for LRH-1 inverse agonist project, cell-based, luminescence, high throughput (AID 651611; in the data active = inhibition above about 28%); settings: StAR promoter luciferase reporter counterscreen, at 3.6 µM, hits give high values

SMILES	inhibition
COc1ccc(NC(=O)CSc2nnc(-c3ccccn3)n2N)cc1Cl	20.3%
CCOC(=O)c1c(C)[nH]c(C(=O)COC(=O)/C=C/c2ccc3c(c2)OCO3)c1C	13%
CC(=O)Nc1cc(-c2cccc(N)c2)cn2c(-c3ccc(C(C)=O)cc3)cnc12	19.6%
CCCc1cc(=O)oc2cc3oc(C)c(C)c3cc12	-1.82%
COc1ccc(CCNC(=O)c2ccc(CSc3ccc(Cl)cc3)o2)cc1OC	-6.83%
O=C(Nc1ccccn1)c1ccc([N+](=O)[O-])o1	14.3%
Cn1c(=O)n(C)c2cc(NC(=O)CSc3nnc(-c4ccccc4O)n3-c3ccccc3)ccc21	30.1% (active)
O=C(COC(=O)Cn1[nH]c(=O)c2ccccc2c1=O)NNC(=O)c1ccc(Br)cc1	27.8% (active)
COc1cc(C2c3cc4c(cc3OC(Nc3ccc(C(=O)O)cc3)C2C)OCO4)cc(OC)c1OC (stereo not given)	44.5% (active)
c1ccc(-n2nnnc2-c2cccc3ccccc23)cc1	42% (active)
COc1ccc2nc(N3CCC(O)CC3)c(C#N)cc2c1	-24.2%
CCOCC(=O)Nc1ccc([N+](=O)[O-])cc1C	9%
COc1ccc(NC(=O)CSC2=NCCN2)cc1	-2.78%
O=C(Cn1nnc2ccccc2c1=O)Nc1ccc2c(c1)CCC2	-34.8%
c1csc(CCNc2ncnc3sc4c(c23)CCC4)c1	10.5%
Nc1ccc(Nc2ccncc2[N+](=O)[O-])cc1	2.61%
CN(C)S(=O)(=O)c1cccc(C(=O)OCC(=O)Nc2ccc3c(c2)OCCO3)c1	17.9%
Cn1c(=O)n(C)c2cc(NC(=O)CCl)ccc21	60.5% (active)
COc1cccc(NC(=O)c2oc3ccccc3c2NC(=O)C2CC2)c1	-5.29%
COc1cc(/C=N/Nc2snc(SC)c2C#N)ccc1O	13.1%

SMILES	inhibition
CCC1(C)OC(=O)N2CCc3c(C)[nH]c4c(C)ccc(c34)C21C (stereo not given)	8.96%
CC(C(=O)N1CCCc2c1c(=O)oc1ccc(O)cc21)N1CCc2ccccc2C1 (stereo not given)	3.35%
O=C(O)/C=C/C(=O)Nc1ccccc1SC(F)(F)C(F)(F)C(F)(F)F	20.1%
Cc1nc(C)c(-c2csc(Nc3cccnc3)n2)s1	-12.1%
CC(C)c1cc(NC(=O)CCl)on1	35.2% (active)
Cc1cc2ncn(/N=C/c3ccc([N+](=O)[O-])o3)c2cc1C	17.6%
Cc1ccc2[nH]c3c(c2c1)CCN1C(=O)OC(C)(C)C31C (stereo not given)	10.6%
O=[N+]([O-])c1cc2ncccc2c2ncccc12	42.1% (active)
Cc1c(NC(=O)c2cc(-c3cccs3)nc3ccccc23)c(=O)n(-c2ccccc2)n1C	47% (active)
Cc1cccc(CSC(Nc2ccc(F)cc2)=C(C#N)C#N)c1	-5.34%
Cc1cc(-c2nn3c(-c4ccccc4)nnc3s2)c2ccccc2n1	7.3%
CCc1cc(=O)oc2c(C)c(OCC(=O)NCCN3CCOCC3)ccc12	-3.34%
Cc1ccc(NC(=O)COC(=O)c2cc(=O)c3ccccc3o2)c(Br)c1	7.74%
COc1cc(/C=N/NC(N)=S)ccc1OCC(=O)Nc1ccc(C)cc1	-3.71%
CC1=[N+](C)c2c(ccc3cccnc23)C1(C)C	12.2%
O=C(COC(=O)c1ccc[n+]([O-])c1)Nc1ccc([N+](=O)[O-])cc1Cl	17.6%
CCOc1ccc(CCNC(=O)COC(=O)c2cc(S(=O)(=O)N3CCOCC3)ccc2F)cc1OCC	5.25%
CCOc1ccc(NC(=O)COC(=O)C2CCC(=O)N2)c([N+](=O)[O-])c1 (stereo not given)	4.31%
COc1cccc(NC(=O)N(C)C[C@H]2Oc3cc(C#Cc4ccncc4)ccc3S(=O)(=O)N([C@H](C)CO)C[C@H]2C)c1	28% (active)
c1ccc(-c2nc(N3CCCCCC3)c3ccccc3n2)nc1	24.7%

target: Nuclear receptor subfamily 5 group A member 2 (Homo sapiens) (UniProt O00482); experiment: NR5A2 activity suppression in reporter cells – cell-based, luminescence, confirmation (AID 651613); settings: cell-based LRH-1 luciferase reporter, inverse agonism; at 3.6 µM; hits give high values;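 note: HEK293T cells co-transfected with LRH-1 and StAR promoter luciferase reporter; 0% = vehicle wells and 100% = parental cells lacking receptor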
Sequence (O00482 whole entry, looked up): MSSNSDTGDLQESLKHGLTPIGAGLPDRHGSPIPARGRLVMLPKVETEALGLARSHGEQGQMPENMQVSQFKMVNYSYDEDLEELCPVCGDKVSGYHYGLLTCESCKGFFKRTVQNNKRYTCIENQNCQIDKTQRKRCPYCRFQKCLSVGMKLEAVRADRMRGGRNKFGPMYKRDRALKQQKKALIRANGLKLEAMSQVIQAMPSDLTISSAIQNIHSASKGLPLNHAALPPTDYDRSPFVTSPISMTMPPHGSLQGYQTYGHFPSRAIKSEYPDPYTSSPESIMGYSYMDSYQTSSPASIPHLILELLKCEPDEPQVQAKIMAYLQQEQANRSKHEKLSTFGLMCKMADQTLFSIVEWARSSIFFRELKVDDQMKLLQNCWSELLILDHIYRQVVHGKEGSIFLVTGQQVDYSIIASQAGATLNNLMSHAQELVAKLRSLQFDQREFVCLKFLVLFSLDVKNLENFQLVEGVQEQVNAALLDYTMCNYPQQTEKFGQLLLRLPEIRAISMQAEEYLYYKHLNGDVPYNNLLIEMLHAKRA

SMILES	inhibition
COc1ccc(NC(=O)CSc2nnc(-c3ccccn3)n2N)cc1Cl	48.5% (active)
CCOC(=O)c1c(C)[nH]c(C(=O)COC(=O)/C=C/c2ccc3c(c2)OCO3)c1C	36.5%
CC(=O)Nc1cc(-c2cccc(N)c2)cn2c(-c3ccc(C(C)=O)cc3)cnc12	33.4%
CCCc1cc(=O)oc2cc3oc(C)c(C)c3cc12	52.3% (active)
COc1ccc(CCNC(=O)c2ccc(CSc3ccc(Cl)cc3)o2)cc1OC	28.3%
O=C(Nc1ccccn1)c1ccc([N+](=O)[O-])o1	58.2% (active)
Cn1c(=O)n(C)c2cc(NC(=O)CSc3nnc(-c4ccccc4O)n3-c3ccccc3)ccc21	58.8% (active)
O=C(COC(=O)Cn1[nH]c(=O)c2ccccc2c1=O)NNC(=O)c1ccc(Br)cc1	32.1%
COc1cc(C2c3cc4c(cc3OC(Nc3ccc(C(=O)O)cc3)C2C)OCO4)cc(OC)c1OC (stereo not given)	49.7% (active)
c1ccc(-n2nnnc2-c2cccc3ccccc23)cc1	52.5% (active)
COc1ccc2nc(N3CCC(O)CC3)c(C#N)cc2c1	43.6% (active)
CCOCC(=O)Nc1ccc([N+](=O)[O-])cc1C	59.1% (active)
COc1ccc(NC(=O)CSC2=NCCN2)cc1	31.3%
O=C(Cn1nnc2ccccc2c1=O)Nc1ccc2c(c1)CCC2	20.8%
c1csc(CCNc2ncnc3sc4c(c23)CCC4)c1	63.7% (active)
Nc1ccc(Nc2ccncc2[N+](=O)[O-])cc1	65.6% (active)
CN(C)S(=O)(=O)c1cccc(C(=O)OCC(=O)Nc2ccc3c(c2)OCCO3)c1	51.5% (active)
Cn1c(=O)n(C)c2cc(NC(=O)CCl)ccc21	73.4% (active)
COc1cccc(NC(=O)c2oc3ccccc3c2NC(=O)C2CC2)c1	50.6% (active)
COc1cc(/C=N/Nc2snc(SC)c2C#N)ccc1O	28.3%

SMILES	inhibition
CCC1(C)OC(=O)N2CCc3c(C)[nH]c4c(C)ccc(c34)C21C (stereo not given)	41.6% (active)
CC(C(=O)N1CCCc2c1c(=O)oc1ccc(O)cc21)N1CCc2ccccc2C1 (stereo not given)	48.5% (active)
O=C(O)/C=C/C(=O)Nc1ccccc1SC(F)(F)C(F)(F)C(F)(F)F	54.8% (active)
Cc1nc(C)c(-c2csc(Nc3cccnc3)n2)s1	41.5% (active)
CC(C)c1cc(NC(=O)CCl)on1	47.4% (active)
Cc1cc2ncn(/N=C/c3ccc([N+](=O)[O-])o3)c2cc1C	69.1% (active)
Cc1ccc2[nH]c3c(c2c1)CCN1C(=O)OC(C)(C)C31C (stereo not given)	53.7% (active)
O=[N+]([O-])c1cc2ncccc2c2ncccc12	56.2% (active)
Cc1c(NC(=O)c2cc(-c3cccs3)nc3ccccc23)c(=O)n(-c2ccccc2)n1C	33.5%
Cc1cccc(CSC(Nc2ccc(F)cc2)=C(C#N)C#N)c1	35%
Cc1cc(-c2nn3c(-c4ccccc4)nnc3s2)c2ccccc2n1	38.6%
CCc1cc(=O)oc2c(C)c(OCC(=O)NCCN3CCOCC3)ccc12	48.5% (active)
Cc1ccc(NC(=O)COC(=O)c2cc(=O)c3ccccc3o2)c(Br)c1	50.4% (active)
COc1cc(/C=N/NC(N)=S)ccc1OCC(=O)Nc1ccc(C)cc1	48.1% (active)
CC1=[N+](C)c2c(ccc3cccnc23)C1(C)C	38.6%
O=C(COC(=O)c1ccc[n+]([O-])c1)Nc1ccc([N+](=O)[O-])cc1Cl	59.4% (active)
CCOc1ccc(CCNC(=O)COC(=O)c2cc(S(=O)(=O)N3CCOCC3)ccc2F)cc1OCC	53.2% (active)
CCOc1ccc(NC(=O)COC(=O)C2CCC(=O)N2)c([N+](=O)[O-])c1 (stereo not given)	50.5% (active)
COc1cccc(NC(=O)N(C)C[C@H]2Oc3cc(C#Cc4ccncc4)ccc3S(=O)(=O)N([C@H](C)CO)C[C@H]2C)c1	50.6% (active)
c1ccc(-c2nc(N3CCCCCC3)c3ccccc3n2)nc1	63.5% (active)
